In PubChem BioAssay AID1159580 (chemical genetic matrix, 2015):
Where “and” joins values, the source holds several entries; their conditions need not be identical. Equal entries are not always repeated. Screen size: about 5,500 compounds; about 2,000 (36%) were called active. Roughly 18% stayed inconclusive and do not appear here. Cut-off read from the data, not from the text of the source: active = normalized growth mostly below about 0.91 (no sharp cut-off); inconclusive = no clear call, values can overlap the other calls; inactive = mostly above about 0.92. The list shows a part of the results.

Experiment: chemical genetic growth profiling, strain panel (AID 1159580);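 note: tested at 20 µM; growth read once vehicle control cultures reached saturation at 30 °C; 1 = growth at the plate median or of vehicle wells; lower values mean less growth of the strain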
Details: growth OD

Measured: normalized growth

Cc1ccc(O)c(C(CCN(C(C)C)C(C)C)c2ccccc2)c1 (configuration not stated)
inactive: S. cerevisiae deletion strains, locus YAL013W, strain DEP1, active compounds read low 1.01 | S. cerevisiae deletion strains, locus YBR021W, strain FUR4, active compounds read low 1 | S. cerevisiae deletion strains, locus YBR229C, strain ROT2, active compounds read low 1.01 | S. cerevisiae deletion strains, locus YCL029C, strain bik1, active compounds read low 0.998 | S. cerevisiae deletion strains, locus YDL035C, strain GPR1, active compounds read low 1.01 | S. cerevisiae deletion strains, locus YDL074C, strain BRE1, active compounds read low 1.03 | S. cerevisiae deletion strains, locus YDL101C, strain DUN1, active compounds read low 1.01 | S. cerevisiae deletion strains, locus YDL134C, strain PPH21, active compounds read low 1.02 | S. cerevisiae deletion strains, locus YDL185W, strain tfp1, active compounds read low 0.989 | S. cerevisiae deletion strains, locus YDL192W, strain arf1, active compounds read low 1 | S. cerevisiae deletion strains, locus YDR101C, strain arx1, active compounds read low 0.988 | S. cerevisiae deletion strains, locus YDR150W, strain NUM1, active compounds read low 1.01 | S. cerevisiae deletion strains, locus YDR162C, strain NBP2, active compounds read low 1 | S. cerevisiae deletion strains, locus YDR318W, strain mcm21, active compounds read low 0.991 | S. cerevisiae deletion strains, locus YDR388W, active compounds read low 0.983 | S. cerevisiae deletion strains, locus YDR502C, strain sam2, active compounds read low 0.996 | S. cerevisiae deletion strains, locus YEL061C, strain CIN8, active compounds read low 1.01 | S. cerevisiae deletion strains, locus YER110C, active compounds read low 0.995 | S. cerevisiae deletion strains, locus YER155C, strain BEM2, active compounds read low 1.01 | S. cerevisiae deletion strains, locus YER167W, strain BCK2, active compounds read low 0.994 | S. cerevisiae deletion strains, locus YGL078C, strain dbp3, active compounds read low 0.996 | S. cerevisiae deletion strains, locus YGL086W, strain mad1, active compounds read low 0.995 | S. cerevisiae deletion strains, locus YGL248W, strain PDE1, active compounds read low 1 | S. cerevisiae deletion strains, locus YGR078C, strain PAC10, active compounds read low 1.01 | S. cerevisiae deletion strains, locus YGR135W, strain pre9, active compounds read low 0.985 | S. cerevisiae deletion strains, locus YGR229C, strain SMI1, active compounds read low 0.995 | S. cerevisiae deletion strains, locus YGR252W, strain gcn5, active compounds read low 1 | S. cerevisiae deletion strains, locus YHR030C, strain SLT2, active compounds read low 1.01 and 1.03 | S. cerevisiae deletion strains, locus YHR079C, strain IRE1 (second series), active compounds read low 0.988 | S. cerevisiae deletion strains, locus YHR079C, strain IRE1, active compounds read low 0.981 | S. cerevisiae deletion strains, locus YHR094C, strain hxt1, active compounds read low 0.987 | S. cerevisiae deletion strains, locus YHR129C, strain ARP1, active compounds read low 1.02 | S. cerevisiae deletion strains, locus YHR200W, strain rpn10, active compounds read low 0.982 | S. cerevisiae deletion strains, locus YIL066C, strain RNR3, active compounds read low 1.02 | S. cerevisiae deletion strains, locus YIL073C, strain SPO22, active compounds read low 0.967 | S. cerevisiae deletion strains, locus YIL125W, strain kgd1, active compounds read low 0.985 | S. cerevisiae deletion strains, locus YIR030C, strain dcg1, active compounds read low 0.993 | S. cerevisiae deletion strains, locus YJL095W, strain BCK1, active compounds read low 1.01 | S. cerevisiae deletion strains, locus YJL134W, strain LCB3, active compounds read low 1 | S. cerevisiae deletion strains, locus YJL168C, strain set2, active compounds read low 0.99 | S. cerevisiae deletion strains, locus YJL187C, strain SWE1 (second series), active compounds read low 1.01 | S. cerevisiae deletion strains, locus YJR043C, strain POL32, active compounds read low 1 | S. cerevisiae deletion strains, locus YJR066W, strain TOR1, active compounds read low 0.958 | S. cerevisiae deletion strains, locus YJR075W, strain HOC1, active compounds read low 1 | S. cerevisiae deletion strains, locus YKL009W, strain mrt4, active compounds read low 1 | S. cerevisiae deletion strains, locus YKL068W, active compounds read low 0.986 | S. cerevisiae deletion strains, locus YKL085W, strain MDH1 (second series), active compounds read low 0.99 | S. cerevisiae deletion strains, locus YKL085W, strain MDH1, active compounds read low 0.99 | S. cerevisiae deletion strains, locus YKL190W, strain CNB1, active compounds read low 1.01 | S. cerevisiae deletion strains, locus YKR001C, strain vps1, active compounds read low 0.999 | S. cerevisiae deletion strains, locus YLR039C, strain RIC1, active compounds read low 1.06 | S. cerevisiae deletion strains, locus YLR058C, strain SHM2, active compounds read low 1.01 | S. cerevisiae deletion strains, locus YLR102C, strain apc9, active compounds read low 0.992 | S. cerevisiae deletion strains, locus YLR113W, strain HOG1, active compounds read low 1.03 | S. cerevisiae deletion strains, locus YLR262C, strain YPT6, active compounds read low 1.05 | S. cerevisiae deletion strains, locus YLR268W, strain sec22, active compounds read low 0.984 | S. cerevisiae deletion strains, locus YLR330W, strain CHS5, active compounds read low 1.01 | S. cerevisiae deletion strains, locus YLR342W, strain FKS1 (second series), active compounds read low 1.01 | S. cerevisiae deletion strains, locus YLR371W, strain rom2, active compounds read low 0.972 | S. cerevisiae deletion strains, locus YLR418C, strain cdc73, active compounds read low 0.982 | S. cerevisiae deletion strains, locus YML016C, strain PPZ1, active compounds read low 1.02 | S. cerevisiae deletion strains, locus YML032C, strain rad52, active compounds read low 0.986 | S. cerevisiae deletion strains, locus YML124C, strain tub3, active compounds read low 0.991 | S. cerevisiae deletion strains, locus YMR078C, strain ctf18, active compounds read low 0.978 | S. cerevisiae deletion strains, locus YMR223W, strain ubp8, active compounds read low 0.996 | S. cerevisiae deletion strains, locus YMR263W, strain SAP30, active compounds read low 1.01 | S. cerevisiae deletion strains, locus YMR307W, strain GAS1, active compounds read low 0.993 | S. cerevisiae deletion strains, locus YNL067W, strain RPL9B, active compounds read low 1.01 | S. cerevisiae deletion strains, locus YNL128W, strain TEP1, active compounds read low 1 | S. cerevisiae deletion strains, locus YNL153C, strain GIM3, active compounds read low 1.01 | S. cerevisiae deletion strains, locus YNL183C, strain NPR1, active compounds read low 0.961 | S. cerevisiae deletion strains, locus YNL233W, strain BNI4, active compounds read low 1.01 | S. cerevisiae deletion strains, locus YNL250W, strain rad50, active compounds read low 0.981 | S. cerevisiae deletion strains, locus YNL271C, strain bni1, active compounds read low 0.997 | S. cerevisiae deletion strains, locus YNL298W, strain CLA4, active compounds read low 0.974 | S. cerevisiae deletion strains, locus YNL307C, strain MCK1, active compounds read low 0.996 | S. cerevisiae deletion strains, locus YNL322C, strain KRE1, active compounds read low 1 | S. cerevisiae deletion strains, locus YNR052C, strain pop2, active compounds read low 0.988 | S. cerevisiae deletion strains, locus YOL006C, strain TOP1, active compounds read low 1.05 | S. cerevisiae deletion strains, locus YOL012C, strain htz1 0.768 | S. cerevisiae deletion strains, locus YOL147C, strain pex11, active compounds read low 0.986 | S. cerevisiae deletion strains, locus YOR061W, strain CKA2, active compounds read low 1.02 | S. cerevisiae deletion strains, locus YOR069W, strain VPS5, active compounds read low 1.01 | S. cerevisiae deletion strains, locus YOR136W, strain idh2, active compounds read low 0.983 | S. cerevisiae deletion strains, locus YOR144C, strain elg1, active compounds read low 0.981 | S. cerevisiae deletion strains, locus YOR184W, strain ser1, active compounds read low 1 | S. cerevisiae deletion strains, locus YOR231W, strain MKK1, active compounds read low 1 | S. cerevisiae deletion strains, locus YOR316C, strain cot1, active compounds read low 0.985 | S. cerevisiae deletion strains, locus YPL055C, strain LGE1, active compounds read low 1.01 | S. cerevisiae deletion strains, locus YPL241C, strain CIN2, active compounds read low 1.01 | S. cerevisiae deletion strains, locus YPL256C, strain CLN2, active compounds read low 0.992 | S. cerevisiae deletion strains, locus YPR119W, strain clb2, active compounds read low 0.98 | S. cerevisiae deletion strains, locus YPR141C, strain kar3, active compounds read low 0.985 | S. cerevisiae deletion strains, locus YPR163C, strain tif3, active compounds read low 0.977 | S. cerevisiae deletion strains, locus YPR167C, strain met16, active compounds read low 0.988 | S. cerevisiae deletion strains, strain wtn01, active compounds read low 0.988 | S. cerevisiae strains, strain wild type, active compounds read low 1
